# Source: PubChem BioAssay AID488862 (Broad Institute, 2010)
# Screen size: about 340,000 compounds; about 1,200 (0.35%) were called active. Only a selection was taken, and actives are over-represented in it overall. Values without a mark were called inactive. Cut-off read from the data, not from the text of the source: active = inhibition above about 52%; inactive = the rest.
# Assay: suppresses PrP 5' UTR mRNA reporter expression (AID 488862); note: 0 = median of the neutral control wells
# Conditions: cell-based PrP 5' UTR mRNA reporter, plate reader; hits give high values; concentration not given here
row,Compound,inhibition
1,COc1ccc(CCNS(=O)(=O)c2ccc(Cl)s2)cc1OC,6.31%
2,CC1CCc2sc(C(=O)N/N=C/C3CCCCC3)cc2C1 (configuration not stated),1.9%
3,CN(C)C(=O)c1cc(Br)ccc1Cl,-23.2%
4,COc1cc2c(cc1OC)CN(C(=O)c1cc(=O)c3ccccc3o1)CC2,-36.4%
5,COc1ccccc1CNS(=O)(=O)c1ccc(C)cc1,-15.1%
6,CC(C)(C)c1ccc(OC2=CS(=O)(=O)c3ccccc32)cc1,-61.3%
7,C/C(=N\NC(=O)c1cc2c(s1)CCC(C)C2)c1cccnc1 (configuration not stated),55.4% (active)
8,Cc1cc(NC(=O)/C=C/C(=O)N(c2ccccc2C)C(C(=O)NC2CCCC2)c2ccc(F)cc2)no1 (configuration not stated),-18%
9,CCCCN(C(=O)CCNC(=O)NC12CC3CC(CC(C3)C1)C2)c1c(N)n(CCCC)c(=O)[nH]c1=O,9.19%
10,CCOC(=O)C1=C(N)N(c2ccc(C)cc2)C2=C(C(=O)CCC2)C1c1cccs1 (configuration not stated),-23.6%
11,C[N+](C)(C)CCOP(=O)([O-])OC[C@H](O)CO,-9.94%
12,CCOc1ccc(C(=O)CCC(=O)NC2=NCCS2)cc1,-27.4%
13,CCOCCCNC(=O)C(=O)NCCCOCC,-28.8%
14,COc1ccc(C(C)=O)cc1CSc1nc2nc(C)cc(C)n2n1,3.27%
15,O=c1oc2ccccc2cc1-c1cn(-c2ccccc2)c(=S)[nH]1,65.9% (active)
16,Cc1c(CN2CCCC(C(=O)c3cccc(Cl)c3)C2)c(=O)n(-c2ccccc2)n1C (configuration not stated),-12.1%
17,O=C(c1ccc2c(c1)C(=O)N(Cc1ccncc1)C2=O)N1CCN(S(=O)(=O)c2ccc(OC(F)(F)F)cc2)CC1,-12.7%
18,COc1cc(OC)cc(C(=O)N[C@H](C(=O)Nc2nc3ccccc3[nH]2)C(C)C)c1,67.8% (active)
19,CCOc1ccc2sc(NS(=O)(=O)c3ccc(N)cc3)nc2c1,-14.4%
20,CC1Cc2ccccc2N1C(=O)c1cc2sccc2n1Cc1ccccc1 (configuration not stated),59.8% (active)
21,Cc1ccsc1C(=O)OCC(=O)Nc1cccc(F)c1,-13.8%

row,Compound,inhibition
1,OCC1(Cc2ccccc2)CCN(Cc2cc3ccccc3o2)CC1,74.7% (active)
2,Cc1ccc(/C=N/NC(=O)COc2ccccc2-c2ccccc2)cc1,70% (active)
3,O=C(NCCCN1CCOCC1)c1ccccc1NS(=O)(=O)c1ccc(Br)cc1,-22.1%
4,Clc1ccc2nc(-c3ccccc3)nc(C(Cl)Cl)c2c1,92.7% (active)
5,CC(NC(=O)c1cccc2ccccc12)c1ccc2c(c1)CCCC2 (configuration not stated),-15.9%
6,Cc1cc(C)c(SCCc2ccncc2)c(C)c1,-26.1%
7,CC(C)CC[n+]1ccn(C2=C([O-])c3ccccc3C(=O)/C2=N\S(=O)(=O)c2ccccc2)c1,-17.3%
8,CC(C)(C)c1ccc(OC(=O)N2CCCCC2)cc1,-72.8%
9,O=C(Nc1ccc(N2CCN(C(=O)C3CC3)CC2)cc1)c1cccs1,-16.9%
10,O=C(NCc1ccccc1CN1CCCC1)c1cccc(S(=O)(=O)Nc2ccc(F)cc2)c1,-16.1%
11,Cc1ccc(-c2cccc([C@H]3[C@@H]4C=CC[C@@H](C)[C@@H]4C(=O)N3Cc3ccccc3)c2)cc1,61.8% (active)
12,COc1ccc(C(=O)Nc2ccccc2C(=O)N/N=C/c2ccc(O)c(OC)c2)cc1,80.5% (active)
13,COc1cccc(CN(C)C(=O)CC23CC4CC(CC(C4)C2)C3)c1OC,-23.4%
14,CC(=O)OC1C2(CC3N4C(=O)C5(CO)SSC4(CC31O)C(=O)N5C)OC(C)C(C)(C)C2=O (configuration not stated),96.4% (active)
15,COc1ccc2oc(C(=O)OCC(=O)N(CC(C)C)c3c(N)n(Cc4ccccc4)c(=O)[nH]c3=O)c(C)c2c1,4.93%
16,CCOC(=O)N1CCC(N2Cc3cccc(C(=O)Nc4c(C)cccc4CC)c3C2=O)CC1,-4.9%
17,COCCNc1cc(-c2ccccc2)nc2cc(-c3cccc(F)c3)nn12,59.6% (active)
18,Cc1ccc(-n2c(-c3ccc(Cl)cc3)n[nH]c2=S)cc1,-0.525%
19,COc1ccc(NS(=O)(=O)c2ccc3oc(SCC(N)=O)nc3c2)cc1,-11.7%
20,COc1cc(C=NNC(=O)c2cccnc2)ccc1OC(=O)c1ccccc1F,-15.7%
21,Nc1nc(SCC(=O)NCCN2CCOCC2)nc2sc3c(c12)CCC3,-29.6%

row,Compound,inhibition
1,CCOC(=O)N1CCN(C(=O)COCc2cc(-c3ccc4c(c3)OCO4)on2)CC1,-11.7%
2,COc1ccc(C2=Nn3c(nnc3-c3ccccc3OC)SC2)cc1OC1CCCC1,63.8% (active)
3,CCCn1nc(NS(=O)(=O)c2ccccc2)c2cc3cc(C)ccc3nc21,-7.37%
4,COc1ccc(-n2c(Cc3cccn3C)nnc2SCC(=O)Nc2cc(C)cc(C)c2)cc1,6.37%
5,COc1ccc(N(C(=O)c2ccc(C)cc2)S(=O)(=O)c2cccs2)cc1,-6.19%
6,O=C(OCC(=O)N1CCN(C(=O)c2ccco2)CC1)c1c(Cl)cccc1Cl,-17%
7,C=CCn1c(C)cc(C2=NNC(=NCC)SC2)c1C,93.9% (active)
8,O=C(CSc1ncnc2sccc12)N1CCN(C(=O)c2cccs2)CC1,87.3% (active)
9,CCCNC(=O)C1CC(=O)N(c2ccc(OCC(=O)Nc3cccc(C)c3C)cc2)C1 (configuration not stated),-2.71%
10,CCOc1ccc(NC(=O)CCCCCN2C(=O)[C@@H]3Cc4ccccc4CN3C2=O)cc1,-14.6%
11,CS(=O)(=O)N(CC(=O)N1CCCCCC1)c1cccc(Cl)c1Cl,-24.3%
12,COc1cccc(NC(=O)N2CCCC2C(=O)NC2CCCCC2)c1 (configuration not stated),-31.7%
13,Cc1ccc(Cc2cnc(N)s2)o1,-14.5%
14,COc1ccc(Cl)cc1NC(=O)[C@@H]1CCCN1C(=O)c1cccs1,-9.55%
15,O=C(CSc1cccc[n+]1[O-])NCCCc1ccccc1,-19.4%
16,CNC(=S)N1CCN(c2ccccn2)CC1,2.28%
17,O=C(C1=C[C@H](c2coc3ccccc3c2=O)C[C@H](OCc2ccc(CO)cc2)O1)N1CCOCC1,-9.97%
18,Cc1nc2c(-c3ccc(F)cc3)c(C)nn2c(C)c1CCC(=O)N1CCN(c2ccccn2)CC1,4.39%
19,O=C1OCC2=C1C(c1ccc(Cl)cc1)c1cc3c(cc1O2)OCO3 (configuration not stated),16.1%
20,Cc1cccc(OCC(=O)NCC(=O)N/N=C/c2ccc(N(C)C)cc2)c1,-13.2%
